Assay outcomes as filed in PubChem BioAssay.
This is a sample that favours compounds with a hit; in the whole collection about 1% have one here.
TRPML1 agonist = human mucolipin-1 channel agonism. hit rate 0.12% among 410,000. TRPML1-expressing cells, Ca2+ dye fluorescence, FDSS. activation, % (no concentration beside the values). Q9GZU1; in the data active = activation above about 50%; inconclusive = mostly about 30% to 49%; also: 0% is about no effect
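Cells: TRPML1-DL, 1X Tet inducer, ~16 h at 37 degrees C/5% CO2. Dye: ABD Ca8 no-wash + quencher, 45-90 min RT. Read: 10 s baseline, compound add, 110 s agonist phase; 54-4 EC80 (4uM final), 110 s antagonist phase.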
TSG101-PTAP inh = blocks PTAP/TSG101 interaction to inhibit HIV-1 budding; 340,000 tested, under 10 active; AID 493005; Potency, µM (highest dose often 115 µM), for the others: at the top dose activity change, negative = inhibition, usual class: inhibitors; Fluorescence polarization, FITC-PTAP peptide / Tsg101 binding; active = well fitted inhibition curve with a large enough effect in the main read-out, with a control signal flat, not every such curve was filed as active; inconclusive = small, poorly fitted or top-dose-only effect, or effect the other way, or a change in a side signal; inactive = no such curve, though single readings can be large or run the other way; also: potency is read from the fitted curve at half-maximal effect; % of control where 0% means no effect
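Fluorescence anisotropy tracks displacement of a FITC-tagged PTAP peptide (50 nM) from the Tsg101 binding domain (10 uM), following a 20 min room-temperature incubation at pH 7.5.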
GRP78 ERSR act = ER stress response induction in glioma; hit rate 0.02% among 420,000; AID 602332; Potency, µM, inactives show at the top dose activation, most hits filed as activators; U87-MG GRP78 promoter luciferase reporter, 16 h; active = well fitted activation curve with a large enough effect; inconclusive = small, poorly fitted or top-dose-only effect; inactive = no such curve, though single readings can be large or run the other way; also: potency is read from the fitted curve at half-maximal effect; series mostly up to about 76 µM; % of control where 0% means no effect; nearly all actives have a fitted effect of over 35% in size
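Stably transfected U87-MG human glioma cells carrying a GRP78-based luminescent sensor were seeded at 1000 cells/well, pin-dosed with compounds and incubated 16 h. Luciferase reagent was then added, and end-point luminescence was read after 10 min at room temperature.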
KCNH2 WT inh = inhibitors of human wildtype KCNH2 potassium channel; activity change, % at 1.84 µM; Q12809; AID 720551; U2OS, BacMam KCNH2, thallium flux FluxOr; active compounds read low; hit rate 0.37% among 340,000;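 active = maximum activity change below -70%; inconclusive = maximum activity change between -70% and -50%; inactive = maximum activity change above -50%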; also: % is scaled to controls: 0 for no effect and ±100 for the full control effect
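U2OS cells transduced with wild-type KCNH2 virus are loaded with FluxOr dye for 45 min, and thallium flux is measured in kinetic reads before and after stimulation buffer. Rate constants are normalized to DMSO controls.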
KCNH2 3.1 block = KCNH2 3.1 (human) potassium channel inhibition | hit rate 0.95% among 340,000 | activity change, % (tested at about 1.8 µM) | U2OS KCNH2 3.1, thallium flux FluxOr; active compounds read low | AID 720553;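 active = maximum activity change below -70%; inconclusive = maximum activity change from -70% to -50%; inactive = maximum activity change above -50%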;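 also: thallium influx rate constant from kinetic fluorescence after stimulation buffer; % is scaled to controls: 0 for no effect and ±100 for the full control effect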
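Measured as rate of thallium-driven FluxOr signal in transduced U2OS cells carrying the 3.1 channel, read kinetically for 2 min upon stimulation; values are rate constants scaled to DMSO control wells.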
TRPML1 inh = human mucolipin-1 channel inhibition; activity change, negative = inhibition, % (test concentration not listed); hit rate 0.02% among 390,000; TRPML1-inducible cells, Ca2+ dye fluorescence, FDSS; active compounds read low; inhibition of EC80 agonist-evoked calcium signal; Q9GZU1; in the data active = activity change below about -50%; inconclusive = between about -30% and that limit;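 also: stimulus is agonist 54-4 at its EC80 concentration; % is scaled to controls: 0 for no effect and ±100 for the full control effect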
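Calcium fluorescence in TRPML1-DL cells induced overnight with Tet: a 110 s read after compound pin addition, then a 110 s antagonist read after challenge with 54-4 at 4 uM final (EC80).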
Starred values were filed as active, the others as inactive; ? = inconclusive; · = no result given.

SMILES	TRPML1 agonist	TSG101-PTAP inh	GRP78 ERSR act	KCNH2 WT inh	KCNH2 3.1 block	TRPML1 inh
COc1ccc(/C=C/C(=O)N2CCCc3ccccc32)c(OC)c1	2	0%	7%	-79*	8	4
COc1cccc(C(=O)NC2CC3CCCC(C2)N3Cc2ccc(C)cc2)c1 (stereo not drawn)	·	-8%	1%	7	-71*	·
O=C(c1cc(-c2ccc(Br)cc2)nc2ccccc12)N1CCN(c2ccccc2O)CC1	2	-4%	3%	-5	-74*	15
COc1ccccc1C1CN(Cc2cn(C)nc2C)Cc2ccccc2O1 (stereo not drawn)	·	·	-5%	·	·	·
COc1ccc(-c2csc(N)n2)cc1F	0	-1%	10%	-123*	-10	10
O=C1CC(N(CCc2ccccc2)C(=S)Nc2ccccc2)C(=O)N1c1ccc(F)cc1 (stereo not drawn)	1	-3%	11%	-2	-80*	-10
COc1ccc(C(CNC(=O)c2cccc(S(=O)(=O)N3CCCc4ccccc43)c2)N(C)C)cc1 (stereo not drawn)	2	-1%	2%	-18	-74*	31
CCC(NC(=O)c1ccc2nc(Cc3ccc(OC)cc3)oc2c1)c1ccncc1 (stereo not drawn)	1	0%	-4%	12	-105*	-19
CSc1nnc(CNC(=O)c2cccc3ccccc23)n1-c1ccccc1C	·	·	-4%	·	·	·
COc1cc(/C=C2\SC(=S)N(C(C(=O)O)c3ccccc3)C2=O)cc(OC)c1OC (stereo not drawn)	1	-1%	32µM*	-6	-6	7
CCOC(=O)C(=O)NCC(c1cccs1)S(=O)(=O)c1ccc(F)cc1 (stereo not drawn)	1	-7%	-4%	-10	-138*	22
COc1ccc(Cl)c(Cn2cnc3c(cnn3C(C)(C)C)c2=O)c1F	3	·	1%	·	·	-11
COc1ccc(-c2cc(C(=O)N3CCC3)c3ccccc3n2)cc1OC	-1	-1%	-5%	2	11	13
O=C(Nc1ccc(Cl)c(Cl)c1)Nc1ccc(N2CCCC2)c(S(=O)(=O)Nc2ccccc2Cl)c1	0	0%	-3%	-11	4	-13
O=c1[nH]c2ccccc2n1C1CCCCC1	0	-3%	-3%	-84*	3	17
COc1cc(=O)n2c(c1C(=O)N1CCc3ccccc3C1)CCN(Cc1ccc(CO)o1)CC2	·	·	0%	·	·	·
CSc1cccc(CN2CCC(CO)(Cc3cccc(C(F)(F)F)c3)CC2)c1	2	0%	-11%	5	?	10
CCN1CCC(N2CCN(c3ccc(Cl)cc3)CC2)CC1	·	4%	-4%	16	16	·
CCOc1ccc(N=C(C)Nc2ccc(OCC)cc2)cc1	·	·	-3%	·	·	·
O=C(Cc1c[nH]c2ccccc12)N1CCC(n2c(C3CCCO3)nc3cc(C(F)(F)F)ccc32)CC1 (stereo not drawn)	·	·	-3%	·	·	·
Cc1ccc(CN2CCN(CC(=O)N=Nc3c(O)[nH]c4ccccc34)CC2)cc1	0	6%	-5%	?	-72*	-7
Cc1ccc(C2CCN(C(=O)c3cnn(-c4cccc(Cl)c4)c3C3CCN(C(=O)OC(C)(C)C)CC3)C2)cc1 (stereo not drawn)	59*	·	-3%	·	·	-1
CCOc1ccc(C(=O)NC(=S)N2CCN(c3ccc(C(F)(F)F)cc3[N+](=O)[O-])CC2)cc1	1	0%	0%	?	-70*	8
COc1ccc(CNCCC(c2ccc(OC(C)C)cc2)c2ccccc2OC)cc1OC (stereo not drawn)	1	1%	-6%	-45	-82*	17
Cc1ccc(C(=O)N/C(=C/c2ccco2)C(=O)NCCCn2ccnc2)cc1	0	-3%	-5%	?	-93*	-8
Cc1ccc(C(=O)CSc2nc(-c3ccccc3)cc(=O)[nH]2)cc1	0	-1%	0%	-91*	0	-5
CC/C(O)=N/S(=O)(=O)c1ccc(-c2c(-c3ccccc3)noc2C)cc1	·	·	-2%	·	·	·
